In all, about 53,000 sequences went through this assay and about 3,700 (7%) were called active.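 Rule for the calls: active = gene knockdowns whose robust z-score for IL-1 alpha signal is at least 2 or at most -2, so actives lie on both sides; inactive = the rest.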 Only a selection was taken, and actives are over-represented in it overall.
assay: Components of the Cytosolic LPS Sensing Pathway: Gene Identification via Genome-wide siRNA Screen; settings: RAW264.7 macrophages, IL-1a HTRF, actives lie on both sides, screened at 100 nM (by protocol), cells primed 5 h with Pam3CSK4 first;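 note: robust z of the log signal after scaling to non-targeting control siRNA wells of the plate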
Summary of the method: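 RAW264.7; siRNA 100 nM final, RNAiMAX, 48h 37 degrees C; Pam3CSK4 5 h; LipidA + TransIT-TKO 24 h; IL-1a HTRF; CellTiter-Glo viability; robust z vs negative-control median.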

Sequence	z-score
GCUGGCAGUUUGUAAGUAGTT against Faxc	-0.653 (inactive)
GGAUGAAAAAUCAGUACUUTT against Aadac	-2.02 (active)
CGCAUGACCUUCCAGAUGCTT against Myoz1	0.49 (inactive)
GCUGUUGUUUGCUAGCAAATT against Lipa	0.973 (inactive)
GGUGAAGUCUUACCUAUACTT against Aacs	-0.598 (inactive)
GAUAAUGGUCACUAAAUCUTT against Vmn1r4	-1.65 (inactive)
CCGGAAACUUCCUACGUGUTT against Cbln1	-0.424 (inactive)
GGAUGCUUUACCAAAUGAATT against Slc44a3	0.147 (inactive)
GAUUUUCCUGCUCACAAUGTT against Olfr1269	1.03 (inactive)
GCAUUUUGUGGAAAAGGCUTT against Olfr582	-2.19 (active)
GAUGUUCUGCAUCUACUUUTT against Olfr545	1.46 (inactive)
GGAUUUUGAAGACAUCUGUTT against Tubgcp4	0.396 (inactive)
GGGAAAACCGAAUAAAGAUTT against Ren2	-1.51 (inactive)
GGUUACCAUGUGAAGCAGGTT against Tnfrsf14	-0.461 (inactive)
GGAGAUUUCUGAAACUAGATT against Tiaf2	-2.09 (active)
GGGCUCUUGCCAGAAAACGTT against Rsph3a	-0.524 (inactive)
GGACUUCACAAUCUCUUUCTT against Hck	-0.11 (inactive)
GGACCAAGCCACCAAAACUTT against Vmn1r78	-2.28 (active)
GGAAAUGAUCUCUUUUGGATT against Bbs2	-0.734 (inactive)
GCUGCACGCACUGAUCAAGTT against Tjap1	1.02 (inactive)
GGCAGUUUUGCAUGUGUGATT against Zfp654	-2.23 (active)
CCUCUCAGUGGUUGAAAUGTT against Wdr5	-2.46 (active)
GGUGGAAUACUUGGAGCAGTT against Gstm4	2.98 (active)

Sequence	z-score
GGAUAGGGAUUGGAGAUAUTT against Stn1	0.203 (inactive)
GGAGGAGUAUGUUAAGGCCTT against Myh6	0.193 (inactive)
GGACUAAAUAGGUUUACCATT against Alx1	1.26 (inactive)
GCCUUAUUACUGACCUUUUTT against Smarcd2	1.77 (inactive)
GGCUUGAGACUUAAAACGGTT against Lztfl1	0.583 (inactive)
GGCUCUUAGAAAAAUGUUATT against Olfr1156	-0.816 (inactive)
GGAGGACAACAGCAAAACATT against Atoh1	-1.01 (inactive)
CCUAGAAGCUAAUUACCAATT against Saa4	-0.946 (inactive)
CCGUCUUUGUGCUAUGCUGTT against Sstr4	1.56 (inactive)
GGUUUAGGCAACUAAGUUGTT against Stat5a	0.426 (inactive)
GGCAUCCUGUUGAAACUGATT against Vezt	-0.962 (inactive)
GGGUUUCUGUGAGAGACAATT against Ube2f	1.01 (inactive)
GAGAGAGAAUACCACUGUGTT against Gm5431	-0.244 (inactive)
GUACCUCAGAGCUCUGCAUTT against Helt	-0.292 (inactive)
GGAAACAGAGCAAGGAAAATT against Gas7	0.613 (inactive)
GGUAAUAACCCUUAAUAAGTT against Akirin2	0.572 (inactive)
GGAAAGGAACUAGCAACGATT against Art3	-0.642 (inactive)
GUGCAGGUCCUAAUCUGAATT against Asb1	2.15 (active)
GCAGCUAACUCCAAGUCAGTT against Tfam	-1.42 (inactive)
GCUCUGAUCAUUUGACUUGTT against Ovca2	0.128 (inactive)
GGAGUUUACGGCUAUUGACTT against Adap2	-0.884 (inactive)
GCUCUACAUCGAAUUGCUGTT against Lig4	4.14 (active)
GGCAGAAAUCCAUCAGAGATT against Rtkn2	-0.349 (inactive)

Sequence	z-score
GGCUAUGAAAGUGACAAUCTT against Tsen15	-2.74 (active)
GGGCCUUAAUUUUCCUUUUTT against Podxl	-0.107 (inactive)
GGUCUACUUUUACGUCUCCTT against Nfatc4	-0.339 (inactive)
GGCUAAAGCGAAAAAAAAGTT against Msl3	-0.114 (inactive)
CCUGUUUUCCGACUUGUUGTT against Il4ra	0.809 (inactive)
GCUUAAGUGUGAUACAGUGTT against Rars2	2.45 (active)
GGCCAUUUGUUAGGACCUGTT against Prmt6	0.205 (inactive)
GGUUUCCUUUUUGUUCAUUTT against Dlg3	0.566 (inactive)
CCGCCUCUUACCGAAGUUCTT against Mettl4	3.04 (active)
CGACUCUUGCCUGUUCGUGTT against Adamtsl5	-2.48 (active)
GGAAGAAACUGGAAAGAUUTT against Ankrd23	-1.01 (inactive)
GCUGAUUAACCCUCAGUAUTT against Gpc6	-0.531 (inactive)
GGAAAUCCUGGGACAGAACTT against Htatip2	-2.42 (active)
CCUACUAUACAAUUCUGCUTT against Clns1a	0.556 (inactive)
CCCAAUUAGGCUAUGCUAATT against Amfr	2.27 (active)
GGCAUGCUGGAAUCAAACATT against Dppa2	0.699 (inactive)
CCCAGAAGGACGGCACUAGTT against H2-DMb2	0.265 (inactive)
GCGUAUUUGGUGUUAAAAATT against Iars	0.417 (inactive)
GGAUGUUAUUCGCCACGCGTT against Zfp335	-0.134 (inactive)
GCAGGAUAUGUAAAGGUUUTT against Gimap3	-0.924 (inactive)
GGAACUCCUCAAACGAAGGTT against Bmp3	0.553 (inactive)
GGUCCUGUUAAACUGAAAGTT against Fkbp1a	-1.45 (inactive)
